Records with an inconclusive call do not appear. The source made the active and inactive calls. The calls were made as follows: active = hit-call score of the fitted dose curve at least 0.9, where 1 is the maximum; inconclusive = response in the unintended direction; inactive = score below 0.9.

Experimental findings from PubChem BioAssay (EPA / NIEHS) are described below.

This test is described as follows: Tanguay_ZF_120hpf_SWIM_legacy: (Legacy) Oregon State University Tanguay Lab 120 Hour Post-fertilization zebrafish Assay for Swim Bladder Malformation (AID 2283654).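 Also: swim bladder malformation in each larva scored yes or no under brightfield.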 The procedure: Tanguay_ZF_120hpf_legacy is a whole embryo, multiplexed endpoint assay using zebrafish larvae exposed for 120 hours post fertilization on a 96-well plate.Tanguay_ZF_120hpf_SWIM_legacy is one of one assay component(s) measured or calculated from the Tanguay_ZF_120hpf_legacy assay. It is designed to make measurements of zebrafish development as detected with brightfield microscopy of developing zebrafish embryos.Data from the assay component Tanguay_ZF_120hpf_SWIM_legacy was analyzed into 1 assay endpoints. This assay endpoint, Tanguay_ZF_120hpf_SWIM_legacy, was analyzed in the positive analysis fitting direction relative to DMSO as the negative control and baseline of activity. Using a type of morphology reporter, gain-of-signal activity can be used to understand changes in developmentals as they relate to the whole embryo. To generalize the intended target to other relatable targets, this assay endpoint is annotated to the zebrafish development intended target family, where the subfamily is swim bladder morphogenesis.
Zebrafish husbandry: Tropical 5D wild-type adult zebrafish were housed in at an approximate density of 1000 per 100 gallon tank at the Sinnhuber Aquatic Research Laboratory, Oregon State University, Corvallis, OR. Each tank was kept at standard laboratory conditions of 28C on a 14-h light/10-h dark photoperiod in fish water consisting of reverse osmosis water supplemented with a commercially available salt (Instant Ocean). Spawning funnels were placed into the tanks the night prior, and embryos were collected and staged. To increase bioavailability, the chorion was enzymatically removed using pronase (63.6mg/ml, >/= 3.5U/mg, Sigma-Aldrich: P5147) at 4 hours post fertilization (hpf) using a custom automated dechorionator.Chemical exposures: Six hpf dechorionated embryos were placed 1 embryo per well in a 96-well plate prefilled with 90 ul of EM using automated embryo placement systems (AEPS). Ten microliters of each row of dilution plate 2 was added to 2 exposure plates. The final DMSO concentration used was 0.64% (vol/vol). Thirty-two embryos were also exposed to 5uM trimethyltin chloride (positive control). Plates were sealed to prevent evaporation and foil covered to reduce light exposure and kept in a 28C incubator. Embryos were statically exposed until 120 hpf. At 24 hpf, embryos were assessed for photomotor response using a custom photomotor response analysis tool (PRAT) and for developmental toxicity endpoints (MO24: mortality at 24 hpf, DP: developmental progression, SM: spontaneous movement, and NC: notochord distortion). At 120 hpf, locomotor activity was measured using Viewpoint Zebralab and assessed for 18 endpoints. Zebrafish acquisition and analysis program (ZAAP), a custom program designed to inventory, acquire, and manage zebrafish data, was used to collect developmental endpoints as either present or absent (i.e., binary responses were recorded). If mortality occurred for an embryo (at either 24 or 120 hpf), the non-mortality endpoints were not measured.
Turning to `Clc1cccc(Cl)c1`, the result was inactive.

For `OCCN(CCO)CCO`, the outcome was inactive. On to `COc1ccccc1N`, for which the call was inactive.

On to `Oc1c(Cl)cc(Cl)cc1Cl`, for which the result was inactive. For `N#Cc1cccnc1` the value was “inactive”; for `CC(C)(C)c1ccccc1O`, “inactive”. For `CC(C)O.CC(C)O.OCCN(CCO)CCO.OCCN(CCO)CCO.[Ti]` the value was “inactive”; for `CN(C)C(=S)S`, “inactive”; for `Oc1cc(Cl)c(Cl)cc1Cl`, “inactive”. The result for `CCCCCCCCCCCCc1cccc(S(=O)(=O)O)c1` reads “inactive”; that for `Cc1cc(C)cc(C)c1`, “inactive”; that for `Clc1cccc(Cl)c1Cl`, “inactive”.

Turning to `O=C(O)C1(c2ccc3c(c2)OC[C@H](Cc2ccc(-c4ccccc4)cc2)[C@H]3O)CCCC1`, the call was inactive.

Turning to `O=C(N[C@H]1CN2CCC1CC2)c1ccc2c(c1)OCCO2`, the call was inactive.
